Reference: paper PMC5540273 (PLoS ONE, 2017)

Key:
Conditions in all cases: concentration: 1 μM, replicates: in singlicate; n = 1
HASPIN = system: T1, HASPIN
T1 construct: gene GSG2

HCK = system: HCK
HIPK1 = system: HIPK1
HIPK2 = system: HIPK2
HIPK3 = system: HIPK3
HIPK4 = system: HIPK4
HPK1 = system: HPK1
HUNK = system: HUNK
ICK = system: ICK
IGF1R = system: IGF1R
IKK-alpha = system: T2, IKK-alpha
T2 construct: gene CHUK

IKK-beta = system: T3, IKK-beta
T3 construct: gene IKBKB

IKK-epsilon = system: T4, IKK-epsilon
T4 construct: gene IKBKE

INSRR = system: INSRR
INSR = system: INSR
IRAK1 = system: IRAK1
IRAK3 = system: IRAK3
IRAK4 = system: IRAK4
ITK = system: ITK
[1] = system: JAK1(JH1domain-catalytic)
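Further: KINOMEscan kinase panel screen.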

Row | SMILES | %Inh (HASPIN) [%] | %Inh (HCK) [%] | %Inh (HIPK1) [%] | %Inh (HIPK2) [%] | %Inh (HIPK3) [%] | %Inh (HIPK4) [%] | %Inh (HPK1) [%] | %Inh (HUNK) [%] | %Inh (ICK) [%] | %Inh (IGF1R) [%] | %Inh (IKK-alpha) [%] | %Inh (IKK-beta) [%] | %Inh (IKK-epsilon) [%] | %Inh (INSRR) [%] | %Inh (INSR) [%] | %Inh (IRAK1) [%] | %Inh (IRAK3) [%] | %Inh (IRAK4) [%] | %Inh (ITK) [%] | %Inh [1] [%]
1 | COc1cccc(NC(=O)NC2CCN(c3ccnc(Nc4cc(OC)c(OC)c(OC)c4)n3)C2)c1 (stereo not shown) [GSK1379763] | 0 | 0 | 0 | 0 | 85 | 0 | 76 | 0 | 18 | 0 | 0 | 6 | 12 | 0 | 0 | 73 | 86 | 27 | 25 | 0
2 | Oc1cc(Nc2ccnc3cc(I)ccc23)ccc1F [GW552771] | 28 | 76 | 42 | 59 | 20 | 10 | 37 | 2 | 0 | 0 | 31 | 19 | 0 | 0 | 0 | 50 | 25 | 11 | 0 | 4
3 | COc1cc(Nc2nccc(N3CCC(NC(=O)c4cc5ccccc5s4)C3)n2)cc(OC)c1OC (stereo not shown) [GSK1379760] | 19 | 0 | 9 | 0 | 0 | 9 | 90 | 0 | 0 | 13 | 0 | 0 | 6 | 4 | 5 | 18 | 85 | 4 | 5 | 8
4 | O=C(O)C(F)(F)F.O=C(O)C(F)(F)F.O=c1[nH]ccc2nc(N[C@@H]3CCCNC3)nc(Nc3ccc(S(=O)(=O)N4CCOCC4)cc3)c12 [GSK2177277] | 81 | 92.6 | 83 | 92.9 | 97.2 | 54 | 98.2 | 0 | 88 | 90.8 | 100 | 98.1 | 75 | 99.2 | 97.6 | 99.6 | 22 | 83 | 86 | 99
5 | O=C(Nc1cccc(-c2nn3ncccc3c2-c2ccnc(Nc3ccccc3)n2)c1)c1c(F)cccc1F [GSK198271] | 0 | 99.3 | 0 | 0 | 9 | 28 | 43 | 3 | 0 | 24 | 0 | 0 | 0 | 0 | 28 | 0 | 0 | 11 | 12 | 5
6 | Cc1occc1-c1ncc(OC[C@@H](N)Cc2c[nH]c3ccccc23)cc1-c1ccc2[nH]nc(C)c2c1.O=C(O)C(F)(F)F [GSK682037] | 65 | 0 | 0 | 0 | 7 | 35 | 90 | 79 | 0 | 7 | 0 | 0 | 0 | 9 | 9 | 0 | 0 | 0 | 12 | 0
7 | O=C(Nc1n[nH]c2nc(-c3ccc(O)cc3)ccc12)C1CC1 [SB-710363] | 36 | 35 | 94.4 | 91.8 | 90.5 | 21 | 17 | 0 | 98.5 | 0 | 0 | 0 | 7 | 0 | 0 | 0 | 0 | 0 | 0 | 6
8 | Cc1ccc(S(=O)(=O)Nc2ccc(Nc3nccc(Nc4cccc5[nH]ncc45)n3)cc2)cc1 [GSK581271] | 0 | 0 | 0 | 0 | 1 | 0 | 23 | 2 | 0 | 10 | 10 | 3 | 0 | 0 | 0 | 29 | 62 | 43 | 29 | 44
9 | CN1CCN(Cc2cccc(-c3ccc4c(Nc5ccc(Oc6ccccc6)cc5)ccnc4c3)c2)CC1 [GW578342] | 17 | 95.1 | 0 | 2 | 0 | 0 | 25 | 11 | 0 | 5 | 5 | 0 | 12 | 6 | 0 | 13 | 0 | 0 | 9 | 21
10 | Nc1ncnc2c1nc(-c1ccccc1)n2-c1ccccc1 [SKF-97293] | 38 | 27 | 7 | 16 | 35 | 9 | 21 | 0 | 19 | 12 | 50 | 44 | 12 | 16 | 7 | 39 | 40 | 10 | 8 | 0
11 | Cl.NC(=O)c1cccc(Nc2nccc(Nc3ccc(Oc4c(Cl)cccc4Cl)c(Cl)c3)n2)c1 [GW659009] | 0 | 77 | 0 | 11 | 2 | 4 | 0 | 0 | 0 | 0 | 0 | 0 | 0 | 0 | 0 | 0 | 90 | 0 | 98.7 | 9
12 | FC(F)(F)c1ccc(/C=C/c2cncnc2Nc2ccc3[nH]c(Cc4ccccc4)nc3c2)cc1 [GW709199] | 12 | 14 | 21 | 0 | 0 | 13 | 12 | 55 | 0 | 0 | 0 | 0 | 0 | 0 | 0 | 2 | 3 | 0 | 6 | 10
13 | Cc1ccc(F)c(C(=O)Nc2cccc(-c3nn4ccccc4c3-c3ccnc(Nc4cccc(F)c4)n3)c2)c1F [GSK361061] | 1 | 94.4 | 0 | 0 | 14 | 57 | 21 | 11 | 0 | 41 | 0 | 0 | 22 | 26 | 25 | 0 | 17 | 3 | 43 | 9
14 | COc1cc2c(cc1OCCN1CCNCC1)ncc1c3ccc(C#N)cc3[nH]c21 | 93.5 | 3 | 95.2 | 99.8 | 91.9 | 54 | 0 | 0 | 48 | 0 | 46 | 32 | 61 | 3 | 0 | 95.7 | 88 | 99.7 | 23 | 0
15 | c1ccc(-c2n[nH]cc2Nc2ccnc3ccccc23)nc1 [GW694077] | 100 | 0 | 92.7 | 98.6 | 98.3 | 47 | 32 | 0 | 0 | 2 | 92.1 | 81 | 0 | 0 | 0 | 85 | 90.9 | 47 | 14 | 0
16 | Cl.Cl.NCC(C(=O)Nc1cc(Br)c(-c2ccnc3[nH]ccc23)s1)c1ccccc1 (stereo not shown) [GSK1269851] | 97.6 | 29 | 48 | 0 | 55 | 81 | 41 | 0 | 33 | 16 | 44 | 34 | 0 | 0 | 0 | 81 | 34 | 26 | 12 | 2
17 | COc1cc(Nc2ncc3c(C)nc(-c4cc5ccccc5[nH]4)n3n2)cc(OC)c1OC [GW869516] | 0 | 16 | 79 | 0 | 0 | 17 | 2 | 0 | 0 | 0 | 0 | 0 | 0 | 53 | 4 | 2 | 20 | 0 | 43 | 0
